{"source": "PubChem BioAssay (NCI)", "note": "“And” between values parts separate entries of the source, which are not always exact repeats. Equal values may be shown once. Compounds without any hit were thinned out: in the full panel of roughly 83,000, 20% have a hit.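 Growth was measured after 48 h exposure to one concentration of compound in 96-well plates. Values under 10 count as active.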 The source made the active and inactive calls.", "data": [{"system": "MDA-MB-468 breast", "experiment": "NCI-60 one-dose screen, 48 h (100 = growth as untreated, 0 = no growth, -100 = all killed)", "settings": "10 µM unless noted", "values": [{"smiles": "N=C(N)c1ccc(OCCCCCCCCCCOc2ccc(C(=N)N)cc2)cc1", "growth": "-75.6% (active)"}, {"smiles": "CC(=O)Oc1cc(C(C)C)c(OCCN(C)C)cc1C", "growth": "110% (inactive) and 104% (inactive)"}, {"smiles": "c1ccc(-c2ccc3c(c2)C2(CCNCC2)CN3)cc1", "growth": "106% (inactive)"}, {"smiles": "COc1cc(-c2csc(NC(=O)Nc3ccc(Cl)c(C(F)(F)F)c3)n2)cc(OC)c1OC", "growth": "-12.7% (active)"}, {"smiles": "COc1cc2c(cc1OC)-c1c(oc3c4c(ccc3c1=O)OC(C)(C)C=C4)CO2", "growth": "19.2% (inactive)"}, {"smiles": "O=C(O)CCC(NC(=O)OCc1ccccc1)C(=O)O", "note": "(stereo not given)", "growth": "101% (inactive)"}, {"smiles": "Cc1cccc2sc(/N=C(\\N)C(Br)Br)nc12", "growth": "-33.6% (active)"}, {"smiles": "O=C1/C(=C/c2ccccc2)CN(C(=O)C(Cl)Cl)C/C1=C\\c1ccccc1", "growth": "-32.8% (active)"}, {"smiles": "Cc1nc2ccc(Cl)cn2c1-c1nnc(SCc2ccc([N+](=O)[O-])cc2)o1", "growth": "48.9% (inactive)"}, {"smiles": "C=CCc1c2c(c(OC)c3ccoc13)C(=O)/C(=C/c1ccccc1OC)O2", "growth": "-3.89% (active)"}, {"smiles": "COc1ccc(-c2cc(-c3nnc(SCC(=O)Nc4ccc(C(C)=O)cc4)n3-c3ccccc3)c3ccccc3n2)cc1OC", "growth": "111% (inactive)"}, {"smiles": "Clc1ccc(-c2nc(-c3cccs3)no2)cc1", "growth": "44.7% (inactive)"}, {"smiles": "COc1cnc2c(c1)C(=O)c1c-2n(CCCN2CCC(O)CC2)c(=O)c2cc(F)ccc12", "growth": "-57.2% (active)"}, {"smiles": "O=C1OC(c2ccc(-c3ccccc3)cc2)=C/C1=C/c1cccs1", "growth": "-47.5% (active)"}, {"smiles": "C=C(C)[C@@H]1CC[C@]2(COS(C)(=O)=O)CC[C@]3(C)[C@H](CC[C@@H]4[C@@]5(C)CCCNC(C)(C)[C@@H]5CC[C@]43C)[C@@H]12", "growth": "49.9% (inactive)"}]}]}
